In PubChem BioAssay AID1508625 (Wald Lab, School of Medicine, Case Western Reserve …, 2021) one finds corrected activity, negative = more killing and z-score data, which are given here for 45 molecules.

A short description of the assay: enhancers of NK cell killing of ovarian tumor cells, primary screen, imaging, OVCAR3, primary NK cells, calcein-AM imaging (AID 1508625).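 Note: compound given to NK cells 16 h before adding targets at 1.5 to 1 ratio.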 Conditions: OVCAR3 lysis by primary NK cells, at 5 µM; z-score: measured here: robust Z-score, single-point normalisation.

SMILES strings stand for the structures.

Take `COC(=O)c1cc(OC)c(OC)cc1NC(=O)c1cc(Cl)ccc1Cl`: the corrected activity, negative = more killing was -1.51% and the z-score was -0.842.

Turning to `COc1ccc(-c2ccc3c(N)c(C(=O)NCc4ccc(C(F)(F)F)cc4)sc3n2)cc1`, the corrected activity, negative = more killing was -1.13% and the z-score is -0.339.

In the case of `Nc1cc(OC(=O)c2ccccc2Br)nn1S(=O)(=O)c1ccccc1`, the corrected activity, negative = more killing is -1.18% and the z-score was -0.375.

Turning to `COc1ccc(C=c2sc3nc4cc(C)c(C)cc4n3c2=O)cc1Br`, the corrected activity, negative = more killing is -0.475% and the z-score is -0.246.

In the case of `CCc1ccc(NC(=O)CCNC(=O)Cn2cnc3ccccc3c2=O)cc1`, the corrected activity, negative = more killing is 0.879% and the z-score was 0.279.

On to `O=C(O)c1ccc(S(=O)(=O)c2ccc3c(c2)C(=O)N(CC2CCCO2)C3=O)cc1` (stereo not given), for which the corrected activity, negative = more killing is 0.388% and the z-score is 0.146.

On to `O=C(Oc1cccc(NC(=O)c2ccccc2Cl)c1)c1ccc(Cl)c(S(=O)(=O)N2CCCCC2)c1`, for which the corrected activity, negative = more killing was -3.19% and the z-score was -1.2.

For the molecule `CCOC(=O)Cc1ccc(N(Cc2cccs2)S(=O)(=O)c2ccc([N+](=O)[O-])cc2)cc1`, the corrected activity, negative = more killing was -7.32% and the z-score is -1.98.

With `COc1ccc(Cn2c(=S)[nH]c3cc(C(=O)NCc4ccccc4Cl)ccc3c2=O)cc1`, the corrected activity, negative = more killing was -10.8% and the z-score was -3.45.

With `COc1cc(OC)c(OC)cc1CN1CCN(C(=O)c2ccncc2)CC1`, the corrected activity, negative = more killing was -2.22% and the z-score was -0.992.

For the molecule `CC(=O)CSc1nc(-c2cccs2)cc(C(F)(F)F)c1C#N`, the corrected activity, negative = more killing is -1.56% and the z-score was -0.485.

For `COc1ccc(OC)c(C2NC(=S)NC(C)=C2C(=O)Nc2ccccc2)c1` (stereo not given), the corrected activity, negative = more killing was -2.97% and the z-score was -0.92.

For the molecule `COC(=O)c1ccc(CN2CCN3CCCC3C2C2CCCCC2)cc1` (stereo not given), the corrected activity, negative = more killing was -2.78% and the z-score is -1.21.

Take `Cc1oc(-c2cccc(Br)c2)nc1CN1CCC(C(=O)NC(C)CCc2ccccc2)CC1` (stereo not given): the corrected activity, negative = more killing was -7.41% and the z-score was -2.

`CCCC12CN3CC(C)(CN(C1)C31C(=O)Nc3ccc(Br)cc31)C2=O` (stereo not given): the corrected activity, negative = more killing was -2.13% and the z-score was -0.876.

In the case of `CCOC(=O)c1ccc(CN(Cc2ccc(F)cc2)S(=O)(=O)c2cccc(Cl)c2)cc1`, the corrected activity, negative = more killing is -6.34% and the z-score is -1.71.

Regarding `CCC(CC)NC(=O)c1cccc(OC)c1OC`, the corrected activity, negative = more killing was -0.109% and the z-score is -0.0486.

On to `COc1ccc(OC)c(NC(=O)c2cc3c(=O)n4ccccc4nc3s2)c1`, for which the corrected activity, negative = more killing is -6.86% and the z-score is -1.95.

With `COc1cccc(C(=O)N2CCN(CC3CC=CCC3)CC2)c1OC` (stereo not given), the corrected activity, negative = more killing was -3.28% and the z-score was -1.46.

Consider `COc1ccc(C(=O)Nc2ccc(NC(=O)c3ccc(C(C)(C)C)cc3)cc2)cc1[N+](=O)[O-]`, for which the corrected activity, negative = more killing is -5.92% and the z-score is -2.1.

As to `Cc1ccc2c(N)c(C#N)sc2n1`, the corrected activity, negative = more killing was -0.436% and the z-score was -0.166.

In the case of `O=[N+]([O-])c1ccc(Nc2ncnc3ccccc23)cc1`, the corrected activity, negative = more killing is -1.89% and the z-score is -1.01.

For the molecule `CC(C)NC(=O)CC(=O)NN=C1CCCC1`, the corrected activity, negative = more killing is -6.06% and the z-score was -2.58.

`O=C1NN(c2cccc(Cl)c2)C(=O)C1=Cc1cc(Cl)ccc1O`: the corrected activity, negative = more killing is -4.57% and the z-score is -1.45.

Take `O=C(Oc1ccccc1C(=S)N1CCOCC1)c1ccc([N+](=O)[O-])cc1`: the corrected activity, negative = more killing is 4.47% and the z-score was 1.39.

Consider `COc1cccc(-c2nnc(-c3ccc([N+](=O)[O-])cc3)o2)c1`, for which the corrected activity, negative = more killing was 1.18% and the z-score is 0.417.

On to `CCN(CC)C(=O)CSc1nnc(-c2ccccc2)o1`, for which the corrected activity, negative = more killing was -4.29% and the z-score is -1.86.

Take `O=C(CCCN1C(=O)c2cccc3cccc(c23)C1=O)NCCO`: the corrected activity, negative = more killing was -1.75% and the z-score was -0.651.

Take `CC(C)NCCOCCOc1cccc(Br)c1`: the corrected activity, negative = more killing is -3.24% and the z-score is -1.21.

Consider `CCOc1cc(C(=S)N2CCOCC2)ccc1OC(=O)Cc1ccccc1`, for which the corrected activity, negative = more killing was -7.5% and the z-score is -2.32.

Regarding `O=C(O)CN1C(=O)c2ccc(C(=O)O)cc2C1=O`, the corrected activity, negative = more killing was -5.22% and the z-score was -1.62.

For the molecule `CCOC(=O)Cc1c(C)nc2cc(-c3ccc(C(C)(C)C)cc3)[nH]n2c1=O`, the corrected activity, negative = more killing is -7.93% and the z-score is -2.37.

Take `COc1ccccc1CNCc1ccccn1`: the corrected activity, negative = more killing was -2.41% and the z-score is -0.766.

Turning to `COc1ccc(Cl)cc1NC(=O)c1cnn2c(C(F)(F)F)cc(-c3ccc(C)cc3)nc12`, the corrected activity, negative = more killing was -0.972% and the z-score was -0.309.

On to `O=C(Nc1ccc2c(c1)CCC2)c1ccc2c(=O)n(C3CCCCC3)c(=S)[nH]c2c1`, for which the corrected activity, negative = more killing was -2.41% and the z-score was -0.766.

As for `O=c1c(=Nc2ccccc2O)c(=O)c2ccccc12`, the corrected activity, negative = more killing is -2.51% and the z-score was -0.945.

As for `COc1ccc(C(O)=C2C(=O)C(=O)N(c3ccccn3)C2c2ccc(C(C)C)cc2)cc1` (stereo not given), the corrected activity, negative = more killing is -1.15% and the z-score is -0.498.

For the molecule `Cc1ccc(C)c(Cn2cccc2C#N)c1`, the corrected activity, negative = more killing is -4.01% and the z-score was -1.08.

For the molecule `CCOC(=O)c1c(NC(=O)c2ccc(C(=O)c3ccccc3)cc2)sc2c1CCCC2`, the corrected activity, negative = more killing was -3.96% and the z-score was -0.836.

With `COc1ccc2cc3cc(C(=O)N(C)c4cc(C)ccc4C)oc3nc2c1`, the corrected activity, negative = more killing is -6.86% and the z-score is -1.68.

In the case of `Cn1c(SCC(=O)c2ccccc2)nc2c([nH]c3ccccc32)c1=O`, the corrected activity, negative = more killing is -5.65% and the z-score is -1.41.

As for `Cc1ccc(S(=O)(=O)n2nnc3ccccc32)c(C)c1C`, the corrected activity, negative = more killing is -4.06% and the z-score was -1.51.

For the molecule `O=C(CCCn1c(=S)[nH]c2cc3c(cc2c1=O)OCO3)NCCCN1CCOCC1`, the corrected activity, negative = more killing was -7.74% and the z-score was -2.05.

Regarding `CCCCN(C)CCn1c(=S)[nH]c2cc3c(cc2c1=O)OCO3`, the corrected activity, negative = more killing is -6.47% and the z-score was -1.71.

Take `S=C(c1nc2ccccc2[nH]1)N1CCOCC1`: the corrected activity, negative = more killing is -3.36% and the z-score was -1.07.
